In all, about 300,000 compounds went through this assay and about 5,400 (1.8%) were called active. Roughly 28% stayed inconclusive and do not appear here. The sample as a whole holds a higher share of actives than the screen did. Unmarked numbers belong to inactive results. Calls follow the shape of the full dose curve; tested in HEK293 cells. Non-standard residues stand in square brackets, D forms with d. Residues, ends and D or L forms follow the SMILES beside them. ξ: configuration not given here. Ac5c = NC1(C(=O)O)CCCC1; ξS = NC(CO)C(=O)O
% is scaled to controls: 0 for no effect and ±100 for the full control effect; potency is read from the fitted curve at half-maximal effect.

The test can be described thus: qHTS for inhibitors of binding or entry into cells for Marburg Virus. The note with it: Marburg virus pseudotyped entry inhibition, cell reporter; series mostly up to 37.8 µM; activity change, negative = inhibition: at the top concentration. On the technique in general: qHTS replaces the single test concentration by a dilution series.
With `COc1ccc(CCn2ccc(O)c(Cc3ccc(Cl)cc3Cl)c2=O)cc1OC`, the Potency is 3.98 µM (active).
For `Cc1ccc(CN(C(=O)c2sc3ccccc3c2Cl)C2CCS(=O)(=O)C2)cc1` (configuration not stated), the “activity change, negative = inhibition” value was -19.4%.
In the case of `COCc1ccc(C(=O)NC2CC(C)(C)Cc3c2cnn3-c2ccc(C)cc2)o1` (configuration not stated), the “activity change, negative = inhibition” value is -15.2%.
The same measure, in the same setting: to `CCNC(=O)N1c2ccccc2Sc2ccccc21` belongs 7.38%.
Same read-out and setting: the result for `Cc1nn(-c2ccccc2)c2c1[C@@H](c1ccc(F)cc1F)C(C#N)=C(N)O2` reads -0.0796%.
As to `CC(C)C1CCCCC1NC(=O)CN1C(=O)C2=C(CCCC2)C1=O` (configuration not stated), the “activity change, negative = inhibition” value was -0.855% [at 46.1 µM].
On to `O=C(COC(=O)c1ccccc1)Nc1ccc(Cl)cc1C(=O)c1ccccc1`, for which the “activity change, negative = inhibition” value is 0.248%.
Regarding `COc1cccc(C(=O)Nc2c3c(nn2-c2cccc(C)c2C)CS(=O)(=O)C3)c1OC`, the Potency is 18.3 µM (active).
Turning to `Cc1cc(NC(=O)CSc2nnc(-c3ccco3)n2N)no1`, the “activity change, negative = inhibition” value is -29.8%.
Same read-out and setting: to `COc1cccc(CNS(=O)(=O)c2ccc3c(c2)CC(C)N3C(C)=O)c1` (configuration not stated) belongs -18.3% [at 46.1 µM]; to `Cc1ccc(OCC(=O)N/N=C\c2ccco2)c(C)c1`, 6.47%; to `CCC(=O)Nc1cccc(NC(=O)CSc2nnc(-c3ccc(NS(C)(=O)=O)cc3)n2C)c1`, 9.87%.
Take `CCN(CC)CCCC(C)Nc1ccnc2cc(Cl)ccc12` (configuration not stated): the Potency was 5.62 µM (active).
Take `O=C(CCCO)N/N=C/c1cc(Br)ccc1O`: the “activity change, negative = inhibition” value was -6.14%.
The same measure, in the same setting: to `COC(=O)Cc1nc2c(N)nc(N)nc2[nH]c1=O` belongs -8.16% [at 46.1 µM].
Still for that read-out and setting: the result for `COc1ccc(Cl)cc1NC(=O)COC(=O)c1ccc(Br)o1` reads 4.51% [at 46.1 µM].
Still for that read-out and setting: the result for `COc1cccc(NC(=O)CCc2nnc3ccc(N4CCC(C)CC4)nn23)c1` reads -5.71% [at 46.1 µM].
As for `CSc1nc(-c2ccccc2)nc(C(Cl)Cl)n1`, the Potency is 3.55 µM (active).
For `CCOC(=O)c1ccc(NC(=O)c2cccnc2)cc1`, the “activity change, negative = inhibition” value was 0.208%.
`CC(=O)OCC(=O)C1(O)CCC2C3CC(C)C4=CC(=O)CCC4(C)C3C(O)CC21C` (configuration not stated): the “activity change, negative = inhibition” value is -12.6% [at 46.1 µM].
On the same count and under the same terms, to `Cc1ccc(C(=O)O)c(NC=O)c1OCc1ccccc1` belongs -16.2% [at 46.1 µM]; to `O=C1CC(c2ccccc2)C(c2ccccc2)=NN1` (configuration not stated), 0.609% [at 46.1 µM].
On to `O=C(COC(=O)c1ccc(Br)o1)NC12CC3CC(CC(C3)C1)C2`, for which the “activity change, negative = inhibition” value is 31%.
For `COc1cc2c(cc1OC)CN(CC(=O)Nc1ccc(F)cc1)CC2`, the “activity change, negative = inhibition” value is -0.577%.
With `CCOC(=O)c1ccc(NC(=O)CNC(=O)c2ccco2)cc1`, the “activity change, negative = inhibition” value was 3.64%.
On to `COc1ccc(CC(=O)NC(C)c2ccc(Cl)c(Cl)c2)cc1S(=O)(=O)N1CCOCC1` (configuration not stated), for which the “activity change, negative = inhibition” value was -3.28%.
Consider `CC(=O)c1ccc(S(=O)(=O)N(C)CCCC(=O)N(C)Cc2ccccc2F)cc1`, for which the “activity change, negative = inhibition” value was 4.44% [at 46.1 µM].
With `O=C(Nc1cccc(S(=O)(=O)N2CCOCC2)c1)C12CC3CC(CC(C3)C1)C2`, the “activity change, negative = inhibition” value is 2.1%.
The same measure, in the same setting: the result for `Cc1ccc(Nc2ccc(C(N)=O)cc2[N+](=O)[O-])cc1` reads -11.4%; that for `CCOC(=O)C(CO)NC(=O)C1(NC(C)=O)CCCC1` (configuration not stated) (Ac-[Ac5c]-[ξS]-OEt), 6.4% [at 46.1 µM].
On the same count and under the same terms, the result for `C=CCOc1cccc(CNCc2cccnc2)c1` reads 15.2% [at 46.1 µM].
On to `O=C1CC(c2ccccc2)C(=O)N2C(=O)CC(c3ccccc3)C(=O)N12` (configuration not stated), for which the “activity change, negative = inhibition” value is 1.53% [at 46.1 µM].
Consider `Cc1ccc(CN2CCN(Cc3ccc4ncccc4c3)CC2CCO)cc1` (configuration not stated), for which the “activity change, negative = inhibition” value was -22.5% [at 46.1 µM].
On the same count and under the same terms, to `Cc1ccc2nc(C)cc(N/N=C/c3ccc(F)cc3)c2c1` belongs 9.21% [at 46.1 µM]; to `CCOC(=O)N1CCC(N2Cc3cccc(C(=O)Nc4ccc(S(=O)(=O)N(CC)CC)cc4)c3C2=O)CC1`, 21.7% [at 46.1 µM]; to `O=C(/C=C/c1ccccc1)c1ccoc1`, 27.8%.
Take `COc1ccccc1CNC(=O)c1ccc(SC)cc1OC`: the “activity change, negative = inhibition” value is 0.424%.
Consider `COc1ccc(C2=NC3(CCCCC3)N(CC(=O)Nc3ccc(C(C)C)cc3)C2=O)cc1`, for which the Potency was 11.2 µM (active).
As for `O=C(CN1CCN(c2ccccn2)CC1)Nc1ccc(Br)cc1`, the “activity change, negative = inhibition” value was -17.9% [at 46.1 µM].
For `O=C(CC(O)(C(F)(F)F)C(F)(F)F)Nc1ccc(Cl)c(Cl)c1`, the Potency is 3.26 µM (active).
As to `Cc1ccc(Nc2c3c(nc4ccccc24)CCC3)cc1`, the Potency is 11.2 µM (active).
With `COc1ccc(OCC(=O)NNC(=O)C2CCC2)cc1`, the “activity change, negative = inhibition” value was -2.85%.
`CCOC(=O)C1CCN(C(=O)CN2C(=O)c3cccnc3Oc3ccc(C)cc32)CC1`: the “activity change, negative = inhibition” value was 17.4% [at 46.1 µM].
`COc1cc2c(cc1OC)CN(C(C)C(=O)Nc1cccc(S(=O)(=O)N3CCOCC3)c1)CC2` (configuration not stated): the “activity change, negative = inhibition” value was -9.06%.
As for `CC(NC(=O)Cn1cc(C(F)(F)F)cc(Cl)c1=O)c1ccccc1` (configuration not stated), the Potency entry was “inactive”.
As to `Cc1ccc(NC(=O)CSC2=C(C#N)[C@H](c3ccc4c(c3)OCO4)CC(=O)N2)cc1C`, the “activity change, negative = inhibition” value was -6.33%.
As to `CCC1CCCCN1C(=S)Nc1ccc(S(=O)(=O)Nc2ncccn2)cc1` (configuration not stated), the “activity change, negative = inhibition” value was -1.62%.
For the compound `COc1ccc(C(=O)Nc2ccccc2C(=O)N/N=C/c2ccc(O)c(OC)c2)cc1`, the Potency was 0.398 µM (active).
For `O=C(Cc1cccc2ccccc12)Nc1ccc2oc(-c3ccccc3)nc2c1`, the “activity change, negative = inhibition” value was 22.7%.
For `COC(=O)NC1(C(F)(F)F)NC(=O)N(C2CCCCC2)C1=O` (configuration not stated), the “activity change, negative = inhibition” value is 0.437%.
`O=C(NNc1ccccc1Cl)C(O)(c1cccc(C(F)(F)F)c1)c1cccc(C(F)(F)F)c1`: the Potency was 18.4 µM (active).
In the case of `Cc1ccc(Nc2nc(-c3ccc(O)cc3O)cs2)nc1`, the Potency is 4.47 µM (active).

For the origin of these results see PubChem BioAssay AID540276 (National Center for Advancing Translational Sciences (NCATS), 2011).
